Compound activity from PubChem BioAssay.
ASK1 inh = inhibitors of human ASK1 kinase. AID 1159602. AlphaScreen MKK6 phosphorylation by ASK1, luminescence. 0.99% of 22,000 active. inhibition, % at 7.44 µM. Q99683; in the data active = inhibition above about 35%
Target sequence (Q99683 whole entry, looked up): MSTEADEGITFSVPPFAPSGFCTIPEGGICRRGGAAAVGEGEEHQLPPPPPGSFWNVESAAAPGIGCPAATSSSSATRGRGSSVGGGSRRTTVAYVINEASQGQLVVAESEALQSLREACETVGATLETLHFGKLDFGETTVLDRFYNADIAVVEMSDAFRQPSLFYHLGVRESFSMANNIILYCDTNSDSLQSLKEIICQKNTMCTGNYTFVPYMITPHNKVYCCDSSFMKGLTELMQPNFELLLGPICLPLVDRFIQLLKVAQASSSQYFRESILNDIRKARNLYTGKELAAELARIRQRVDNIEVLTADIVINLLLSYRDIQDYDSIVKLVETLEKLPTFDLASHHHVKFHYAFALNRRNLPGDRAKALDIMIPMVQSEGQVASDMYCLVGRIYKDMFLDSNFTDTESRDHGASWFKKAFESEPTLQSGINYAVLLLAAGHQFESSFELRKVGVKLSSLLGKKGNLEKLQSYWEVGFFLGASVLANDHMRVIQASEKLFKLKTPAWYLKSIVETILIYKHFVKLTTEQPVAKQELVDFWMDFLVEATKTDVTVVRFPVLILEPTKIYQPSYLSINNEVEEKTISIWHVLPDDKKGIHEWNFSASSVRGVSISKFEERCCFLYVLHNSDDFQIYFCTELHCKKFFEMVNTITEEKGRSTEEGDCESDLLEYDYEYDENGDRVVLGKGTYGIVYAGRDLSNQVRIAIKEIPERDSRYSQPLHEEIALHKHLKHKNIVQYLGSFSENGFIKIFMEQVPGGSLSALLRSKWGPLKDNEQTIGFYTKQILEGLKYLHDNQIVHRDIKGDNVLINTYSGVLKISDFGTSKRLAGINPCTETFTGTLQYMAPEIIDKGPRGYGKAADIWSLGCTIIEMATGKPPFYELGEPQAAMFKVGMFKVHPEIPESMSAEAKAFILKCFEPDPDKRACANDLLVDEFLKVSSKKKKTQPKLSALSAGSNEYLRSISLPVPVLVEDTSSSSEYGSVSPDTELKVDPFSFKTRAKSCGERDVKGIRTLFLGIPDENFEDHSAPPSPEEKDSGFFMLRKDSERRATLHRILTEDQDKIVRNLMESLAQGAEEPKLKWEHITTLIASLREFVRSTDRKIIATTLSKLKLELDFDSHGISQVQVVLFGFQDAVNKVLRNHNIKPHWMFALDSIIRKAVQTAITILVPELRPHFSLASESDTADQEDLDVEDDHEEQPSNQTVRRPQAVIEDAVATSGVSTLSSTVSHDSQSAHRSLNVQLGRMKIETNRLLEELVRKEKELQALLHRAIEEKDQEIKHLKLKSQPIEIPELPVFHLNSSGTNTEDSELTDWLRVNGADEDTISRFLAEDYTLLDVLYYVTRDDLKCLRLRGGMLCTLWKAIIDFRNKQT
ULK1 primary = human ULK1 kinase inhibition, primary screen | O75385 | AlphaScreen Atg13 phosphorylation by ULK1, luminescence | inhibition, % at 5.96 µM | 1.9% of 30,000 active | AID 1259251; in the data active = inhibition above about 43%
Large screens that a line does not name were inactive; ! = a repeat was not active. Rows were chosen to be rich in hits. Some 2.5% of all compounds tested hit in one or more screens of this group.

CN1CCN(C(=O)c2ccc(-c3nc(Nc4ccc(N5CCOCC5)cc4)c4ncn(C5CCCCC5)c4n3)cc2)CC1	none
OCC1CCCN1c1nc(Nc2ccc(N3CCOCC3)cc2)c2ncn(C3CCCCC3)c2n1 (centres undefined)	ULK1 primary 53
O=C(O)c1ccccc1-c1c2cc(I)c(=O)c(I)c-2oc2c(I)c(O)c(I)cc12	none (no result: ASK1 inh)
Cc1cc(-c2ccc(N=Nc3c(S(=O)(=O)O)cc4cc(S(=O)(=O)O)cc(N)c4c3O)c(C)c2)ccc1N=Nc1c(S(=O)(=O)O)cc2cc(S(=O)(=O)O)cc(N)c2c1O	ULK1 primary 81 (no result: ASK1 inh)
Cc1cnc(Nc2ccc(-n3ccnc3)cc2)nc1Nc1ccccc1	none
CCCNc1nc(Nc2nc3ccccc3n2C)nc2c1ncn2CCN1CCCC1=O	none
Fc1cc(-c2nc(Nc3cccc(CN4CCCC4)c3)ncc2F)cc(N2CCOCC2)c1	ULK1 primary 70
Cc1cc(Nc2cc(Nc3ccccc3C(N)=O)ccn2)ccc1N1CCOCC1	none
NC(=O)c1ccccc1Nc1nc(Nc2ccc(N3CCOCC3)c(Cl)c2)ncc1Cl	ULK1 primary 80
O=C(/C=C/c1ccccc1)Nc1nc(CC(=O)NCc2ccc(F)cc2)cs1	ULK1 primary 57 (no result: ASK1 inh)
CC(C)N(CCNC(=O)c1ccc2nc(Nc3ccccn3)sc2c1)C(C)C	none
NC(=O)c1ccccc1Nc1ccnc(Nc2ccc(N3CCNCC3)cc2)c1	ULK1 primary 48
FC(F)(F)c1cnc(Nc2ccccn2)cc1Nc1ccccn1	ULK1 primary 50
CN1CCN(c2ccc(Nc3cc(Nc4ccccc4C(N)=O)ccn3)cc2)CC1	none
Cn1c(Nc2nc(NCCO)c3ncn(CCN4CCCC4=O)c3n2)nc2ccccc21	ULK1 primary 73
CCn1nnnc1-c1ccc(Nc2nccc(-c3cccc(N4CCOCC4)c3)n2)cc1	none
Cn1c(Nc2nc(NCCc3ccc(O)cc3)c3ncn(C4CCCCC4)c3n2)nc2ccccc21	ULK1 primary 44
CN(C)[C@@H]1C(=O)C(C(=O)NCN2CCCC2)=C(O)[C@@]2(O)C(=O)C3=C(O)c4c(O)cccc4[C@@](C)(O)C3CC12 (some centres undefined)	none (no result: ASK1 inh)
CC(=O)c1cccc(-c2cc(Nc3ccc(N4CCOCC4)cc3)nc(N)n2)c1	none
Cn1cc(-c2ccc3cnc(Nc4ccc(N5CCOCC5)nc4)nc3c2Cl)cn1	ULK1 primary 78
c1cc(Nc2cc(C3CC3)[nH]n2)cc(Nc2ccc(N3CCOCC3)cc2)n1	ULK1 primary 47
COc1cc2nc(Nc3ccc(C(F)(F)F)cc3)nc(NCc3cccc(C(F)(F)F)c3)c2cc1OC	none
Nn1cnnc1N/N=C/c1cccc2ccccc12	ULK1 primary 60 (no result: ASK1 inh)
COc1cc(Nc2cc(Nc3cccc(N(C)C)c3)ncn2)cc(OC)c1OC	none
O=C(NCc1cccnc1)c1ccc2nc(Nc3cnccn3)sc2c1	none
Cn1nccc1Nc1cc(C(=O)NC2CC2)c2ccccc2n1	none
Nc1nc(N2CCc3ccccc3C2)nc2c1ncn2-c1ccsc1	none
O=C1CN(/N=C/c2ccc(-c3ccc(Cl)c(Cl)c3)o2)C(=O)N1	none (no result: ASK1 inh)
O=C(NCCc1ccccc1)c1ccc2cncc(-c3ccccc3)c2n1	ULK1 primary 55 (no result: ASK1 inh)
CCNc1ncc(C(=O)NC2CC2)s1	none
C[C@H]1C(=O)Nc2cc(S(C)(=O)=O)ccc2N1C(=O)c1ccc(Cl)cc1Cl	none (no result: ASK1 inh)
Cc1cc(Nc2nccc(-c3cc(C#N)cc(N4CCOCC4)c3)n2)ccc1N1CCOCC1	none
Cc1nc(C)n(-c2ccc(Nc3nc(-c4cnn(C)c4)cc(N4CCOCC4)n3)cc2)n1	none
COc1cc(OC)nc(Oc2ccccc2/C=N/NC(N)=S)n1	none (no result: ASK1 inh)
CC(C)n1c(Nc2ccc(N3CCOCC3)cc2)nc2c(Nc3ccccc3)ncnc21	none
COc1ccc(CCNc2cc(C)nc(-c3ccc(C(=O)NC4CC4)cc3)n2)cc1	none
CN1C(=O)C2(NN=C(c3ccccc3)S2)c2ccccc21 (centres undefined)	none (no result: ASK1 inh)
Cn1nccc1Nc1nc(NCCN2CCOCC2)c2ncn(Cc3ccc(C(F)(F)F)cc3)c2n1	none
COc1ccc(CCNc2nc(N3CCC(N4CCOCC4)CC3)nc3c2ncn3Cc2ccc(C(F)(F)F)cc2)cc1	none
Cc1ncn(-c2ccc(Nc3ncc4cccc(-c5cnc6ccccc6c5)c4n3)cc2)n1	none
COc1ccc(CCNc2nc(Nc3cnccn3)nc3c2ncn3C2CCCCC2)cc1	none
COc1ccc(Nc2cc(-c3ccc(F)cc3)nc(C)n2)cc1	none (no result: ASK1 inh)
C=C1c2c(Cl)ccc(O)c2C(O)=C2C(=O)[C@]3(O)C(O)=C(C(N)=O)C(=O)[C@@H](N(C)C)[C@@H]3[C@@H](O)[C@H]12	ULK1 primary 72 (no result: ASK1 inh)
Cc1ncn(-c2ccc(Nc3ncc4cccc(-c5cnn(C(C)C)c5)c4n3)cc2)n1	ULK1 primary 66
CNC(=O)c1ccccc1Nc1cc(Nc2ccc(-c3cncnc3)cc2)ncc1C(F)(F)F	ULK1 primary 70
CCN(CC)c1nc(NCc2cccnc2)nc(Nc2cc(OC)c(OC)c(OC)c2)n1	none
O=C(C1CCC(Nc2nccc(-c3ccc4nc(C5CC5)[nH]c(=O)c4c3)n2)CC1)N1CCCC1 (centres undefined)	none
c1cc(Nc2cc(Nc3ccc4c(c3)OCO4)ncn2)ncn1	ULK1 primary 60
O=C(Nc1ccncc1)NC1CCN(C(=O)C(O)c2ccc(Br)cc2)CC1 (centres undefined)	none
c1cn(-c2ccc(Nc3nccc(-c4cncc(N5CCOCC5)c4)n3)cc2)cn1	none
O=C1c2c(O)ccc(O)c2C(=O)c2c(NCCNCCO)ccc(NCCNCCO)c21	ULK1 primary 43 (no result: ASK1 inh)
FC(F)(F)c1cccc(CNc2ccnc(-c3cccs3)n2)c1	none
CNC(=O)c1ccc(Nc2cc(Nc3ccccc3C(=O)NC)c(C(F)(F)F)cn2)nc1	ULK1 primary 87
Cn1cc(-c2ccc3cnc(Nc4ccc(-n5cnc(N6CCOCC6)n5)cc4)cc3c2)cn1	ULK1 primary 74
Cc1ncn(-c2ccc(N(CC3CC3)c3ncc4cccc(-c5cnn(CC6CC6)c5)c4n3)cc2)n1	ULK1 primary 99
CCCNc1ccnc(Nc2cccc(N(C)C)c2)n1	none
c1ccc(-c2nc3ncnc(Nc4ccc(N5CCOCC5)cc4)c3[nH]2)cc1	none
O=C(Cc1csc(NC(=O)c2ccccc2)n1)Nc1ccc(F)c(F)c1	none (no result: ASK1 inh)
FC(F)(F)c1cccc(CNc2ccnc(Nc3ccc(N4CCOCC4)cc3)n2)c1	ASK1 inh 36!
c1cc(-c2cncc(N3CCOCC3)c2)nc(Nc2ccc3c(c2)OCCO3)n1	none
CCN(CC)C(=O)C1CCCN(c2nc(C(=O)Nc3ccc(NC(C)=O)cc3)cs2)C1 (centres undefined)	none
FC(F)(F)c1cccc(CNc2cc(-c3ccccc3)ncn2)c1	none
Cn1cccc(-c2ccc(Nc3nccc(-c4ccc5nc(C6CC6)[nH]c(=O)c5c4)n3)cc2)c1=O	none
Cn1c(Nc2nc3ncnc(NCc4ccccc4)c3[nH]2)nc2ccccc21	none
OC[C@H]1OC([S-])[C@H](O)[C@@H](O)[C@@H]1O.[Au+] (some centres undefined)	ULK1 primary 66 (no result: ASK1 inh)
Cc1cc(-c2nc(Nc3ccc(-n4cnc(N5CCOCC5)n4)cc3)ncc2Cl)no1	ULK1 primary 44
O=C(c1ccc(Nc2nccc(-c3ccc4nc(C5CC5)[nH]c(=O)c4c3)n2)cc1)N1CCCC1	ULK1 primary 84
Cc1cccc(CC(=O)Nc2cnn(-c3cccc(C(=O)Nc4ccc(CN)cc4)c3)c2)c1	none
CC(C)C[C@H](O)C(=O)N1CCC(C(=O)Nc2ccc3[nH]ncc3c2)CC1	none
Cc1ncn(-c2ccc(Nc3nccc(-c4ccc(N5CCOCC5)cc4)n3)cc2)n1	none
O=C(Nc1ccc(Nc2nccc(-c3ccc4nc(C5CC5)[nH]c(=O)c4c3)n2)cc1)N1CCCC1	ULK1 primary 59
COc1ccc(CCNC(=O)c2cnc(NC3CCC(O)CC3)s2)cc1 (centres undefined)	none
c1ccc(CNc2nc(-c3ccccc3)nc3nc[nH]c23)cc1	none
O=C(Nc1ccc2c(c1)OCO2)C1CCN(c2ccc(Nc3ccc(-n4ccnc4)cc3)nn2)CC1	none
